These results are taken from PubChem BioAssay (NCI).

Structures are written as SMILES. This is part of a sample that, as a whole, favours compounds with a hit. Of some 83,000 tested, about 20% had one in any assay.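 How to read the values: 0–100, growth inhibition (40 = 60% inhibited); 0, no net growth; -100 to 0, cell death (-40 = 40% of starting cells died; -100 = all dead).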 Unmarked numbers belong to inactive results. Calls of active or inactive are those of the source. The calls were made as follows: active = growth percent below 10; inactive = the rest.

What all share (experiment): NCI-60 one-dose screen, 48 h (100 = growth as untreated, 0 = no growth, -100 = all killed)
Settings in all cases: 10 µM unless noted

For assay [1], the system named is HCT-15 colon.
In assay [2] the test system is HT29 colon.
Assay [3] has as its system SNB-19 CNS.
For assay [4], the system named is U251 CNS.
Assay [5] has as its system PC-3 prostate.
In assay [6] the test system is SK-MEL-5 melanoma.
Assay [7] deals with UACC-62 melanoma.
The subject of assay [8] is LOX IMVI melanoma.
The subject of assay [9] is SK-MEL-28 melanoma.

On to `COc1cc(Nc2ncccc2C(=O)NCc2cn(Cc3cccc(Oc4ccccc4)c3)nn2)cc(OC)c1`, for which the growth in assay [1] was 32.9%; in assay [2], 8.47% (active); in assay [3], 59.9%; in assay [4] it was 34.7%; in assay [5] it was 57.2%; in assay [6], 19.5%. Further, the growth in [7] was 32.7%; in assay [8] it was 43.6%; in [9] it was 67%.
For `COc1ccc(-c2nc(/C=N/Nc3cc(C)nc4ccc(Br)cc34)c(C)o2)cc1`, the growth in assay [1] is -87.4% (active); in assay [2] it was -76.2% (active); in assay [3] it was -84.4% (active); in [4], -85.8% (active); in [5] it was -78.1% (active); in assay [6] it was 47.4%. The growth in [7] is -77.5% (active); in assay [8] it was -86.7% (active); in [9] it was -74.6% (active).
In the case of `Cc1ccc2nc(-c3cc4c([nH]c5ccccc54)c(-c4ccc(F)c(F)c4)n3)[nH]c2c1`, the growth in assay [1] is 32.7%; in [2], 18.7%; in [3] it was 112%; in assay [4], 64%; in assay [5], 72.6%; in [6], 61.1%. The growth in assay [7] is 90.4%; in [8], 11.7%; in assay [9], 101%.
For `NC(=S)N/N=C(/CCN1CCCC1)CC(C1=C(O)C2=CCCCC2OC1=O)c1ccccc1` (stereo unspecified), the growth in [1] was 75.6%; in [2], 36.2%; in [3], 109%; in assay [4] it was 88%; in assay [5], 85.6%; in assay [6], 98.3%. Besides, the growth in [7] is 97.4%; in assay [8], 56%; in [9], 99.6%.
With `O=c1[nH]c2ccc(Br)cc2c2c1C(c1ccc(Cl)cc1)c1c(ncn3nc(-c4ccco4)nc13)O2` (stereo unspecified), the growth in [1] is 64.9%; in assay [2], 73%; in assay [3] it was 75.8%; in [4] it was 80.8%; in assay [5], 72.1%; in assay [6], 67.4%. In addition, the growth is 59.8% in assay [7], 76.7% in [8] and 91.1% in [9].
Turning to `CCOC(=O)c1cc(C(=O)c2cc(OC)c(OC)c(OC)c2)n2c1ccc1ccccc12`, the growth in assay [1] is 25.7%; in assay [2], 9.65% (active); in assay [3], 35.1%; in assay [4], 49%; in [5], 21.9%; in [6], 9.89% (active). The results for the growth in assay [7], in assay [8] and in [9] were 32.1%, 40.4% and 55.9%, respectively.
`O=C1/C(=C/c2ccc(Cl)cc2)CN(Cc2cn(CCNc3ccnc4cc(Cl)ccc34)nn2)C/C1=C\c1ccc(Cl)cc1`: the growth in [1] is -82% (active); in assay [2], -100% (active); in assay [3], -92.2% (active); in assay [4], -100% (active); in assay [5], -86.5% (active); in assay [6], -100% (active). The growth was -87.1% (active) in assay [7], -93% (active) in assay [8] and -100% (active) in [9].
Consider `COc1cccc(CC(C)=C(c2ccc(OCCN3CCCCC3)cc2)c2ccc(OCCN3CCCCC3)cc2)c1`, for which the growth in assay [1] is -68.1% (active); in [2], -77.9% (active); in [3] it was -9.73% (active); in assay [4] it was -83.7% (active); in assay [5], 19.2%; in assay [6] it was -96% (active). For the same compound, the growth in assay [7] was -72.7% (active); in [8], -91.9% (active); in assay [9] it was -87.9% (active).
With `O=C(O)c1cn(C2CC2)c2cc(N3CCN(C(=O)/C=C/c4ccc(Cl)cc4)CC3)c(F)cc2c1=O`, the growth in [1] was 51.6%; in assay [2], 82.1%; in assay [3] it was 82.8%; in assay [4], 77.7%; in [5] it was 72.6%; in assay [6] it was 64.8%. The growth in assay [7] is 61.7%; in [8] it was 22%; in [9], 66.5%.
As to `N/C(=N\S(=O)(=O)c1ccccc1)Nc1nc2ccccc2s1`, the growth is 104% in assay [1]; 92.1% in assay [2]; 99% in assay [3]; 96.7% in assay [4]; 83.9% in assay [5]; 90.5% in assay [6]. Further, the growth was 76.6% in assay [7], 97.5% in [8] and 109% in assay [9].
As for `CCCCCCCCCCCCNC(=O)[C@H]1CSC(c2ccsc2)N1` (stereo partly specified), the growth in [1] was -71.4% (active); in assay [2], -74% (active); in assay [3], -80% (active); in assay [4] it was -94.2% (active); in [5], -88.9% (active); in assay [6], 36.5%. The growth in assay [7] was -93.5% (active); in [8], -89.5% (active); in assay [9], -88% (active).
For `COC(=O)c1nc(-c2ccccc2)oc1S(=O)(=O)N1CCN(c2cccc(Cl)c2)CC1`, the growth is 65.5% in assay [1]; 50.8% in [2]; 63.6% in assay [3]; 72.2% in [4]; 82% in assay [5]; 99.3% in assay [6]. The growth was 79.7% in [7], 44.3% in [8] and 88.3% in [9].
For the compound `Cc1ccc(S(=O)(=O)/C(=C\c2ccc(Cl)cc2)C(=O)c2ccccc2)cc1`, the growth was 100% in assay [1]; 123% in assay [2]; 95.7% in [3]; 102% in assay [4]; 96.4% in assay [5]; 103% in [6]. Also, the growth in [7] is 101%; in assay [8] it was 104%; in assay [9] it was 100%.
As to `Cc1cc(N/N=C/c2nc(-c3ccccc3)oc2C)c2cc(Cl)ccc2n1`, the growth in assay [1] is -83.3% (active); in [2], -78.1% (active); in assay [3], -31.2% (active); in assay [4], -76.9% (active); in assay [5], -61.1% (active); in assay [6] it was 20.4%. The growth in assay [7] was 86.3%; in assay [8] it was -76.8% (active); in assay [9] it was -96.4% (active).
